Results on three sequences are retold here after PMC11006913.

Common to all, as to assay: PBM; 200 nM protein, PBS
Common to all, as to conditions: dsDNA, one strand shown

One assay addresses T1, VENTX (Homo sapiens, UniProt O95231 78-163, R121Q).
T1 sequence: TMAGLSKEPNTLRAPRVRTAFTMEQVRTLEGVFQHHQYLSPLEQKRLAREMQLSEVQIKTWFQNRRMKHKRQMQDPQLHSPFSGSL

Assay [1] addresses HOXA4 (Homo sapiens, UniProt Q00056 201-287, W262R).
For assay [2], the target named is HOXA7 (Homo sapiens, UniProt P31268 116-202).
Assay [3] addresses ALX4 (Homo sapiens, UniProt Q9H161 200-286).
Assay [4] has as its target PRRX1 (Homo sapiens, UniProt P54821 80-166, F113S).
Assay [5] addresses HOXB6 (Homo sapiens, UniProt P17509 132-218, K202E).
In assay [6] the target is ALX4 (Homo sapiens, UniProt Q9H161 200-286, Q225E).
Assay [7] deals with HOXA2 (Homo sapiens, UniProt O43364 129-215, R185T).
Assay [8] deals with MSX2 (Homo sapiens, UniProt P35548 130-214, R199I).
In assay [9] the target is HOXA2 (Homo sapiens, UniProt O43364 129-215, R185K).
Assay [10] addresses HOXA4 (Homo sapiens, UniProt Q00056 201-287).
Assay [11] deals with MSX2 (Homo sapiens, UniProt P35548 130-214).
In assay [12] the target is MSX2 (Homo sapiens, UniProt P35548 130-214, F161Y).
Assay [13] concerns the target VAX1 (Homo sapiens, UniProt Q5SQQ9 86-172, T142I).
Assay [14] has as its target HOXA7 (Homo sapiens, UniProt P31268 116-202, W177C).
The target of a further assay is ALX1 (Homo sapiens, UniProt Q15699 118-204).
The target in assay [15] is HOXA4 (Homo sapiens, UniProt Q00056 201-287, W262F).
Assay [16] has as its target PRRX1 (Homo sapiens, UniProt P54821 80-166).
Assay [17] addresses VAX1 (Homo sapiens, UniProt Q5SQQ9 86-172, K157R).
For assay [18], the target named is HOXB6 (Homo sapiens, UniProt P17509 132-218).
Chain of HOXB6 (Homo sapiens, UniProt P17509 132-218) (P17509 132-218): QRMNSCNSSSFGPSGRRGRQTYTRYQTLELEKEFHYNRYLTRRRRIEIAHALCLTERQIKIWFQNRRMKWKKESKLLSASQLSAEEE

Chain of VAX1 (Homo sapiens, UniProt Q5SQQ9 86-172, K157R) (Q5SQQ9 86-172 K157R): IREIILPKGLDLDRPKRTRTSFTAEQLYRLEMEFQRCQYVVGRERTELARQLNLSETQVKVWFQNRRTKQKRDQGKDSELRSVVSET
Chain of HOXA7 (Homo sapiens, UniProt P31268 116-202, W177C) (P31268 116-202 W177C): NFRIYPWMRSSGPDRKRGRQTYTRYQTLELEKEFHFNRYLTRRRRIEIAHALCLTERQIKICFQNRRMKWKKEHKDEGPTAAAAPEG
Chain of ALX4 (Homo sapiens, UniProt Q9H161 200-286) (Q9H161 200-286): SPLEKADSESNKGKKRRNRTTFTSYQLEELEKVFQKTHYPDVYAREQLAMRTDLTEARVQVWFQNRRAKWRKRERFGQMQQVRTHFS
Chain of MSX2 (Homo sapiens, UniProt P35548 130-214) (P35548 130-214): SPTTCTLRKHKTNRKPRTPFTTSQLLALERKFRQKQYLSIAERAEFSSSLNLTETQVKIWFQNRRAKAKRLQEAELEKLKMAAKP
Chain of HOXA2 (Homo sapiens, UniProt O43364 129-215, R185K) (O43364 129-215 R185K): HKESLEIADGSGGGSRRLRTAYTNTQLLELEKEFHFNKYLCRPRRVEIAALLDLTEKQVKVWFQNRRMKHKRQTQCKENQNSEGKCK
Chain of MSX2 (Homo sapiens, UniProt P35548 130-214, F161Y) (P35548 130-214 F161Y): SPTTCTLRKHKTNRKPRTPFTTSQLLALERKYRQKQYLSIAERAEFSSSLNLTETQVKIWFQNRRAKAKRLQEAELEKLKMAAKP
Chain of PRRX1 (Homo sapiens, UniProt P54821 80-166) (P54821 80-166): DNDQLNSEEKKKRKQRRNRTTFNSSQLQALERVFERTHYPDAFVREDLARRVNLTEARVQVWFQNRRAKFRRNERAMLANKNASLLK
Chain of HOXA4 (Homo sapiens, UniProt Q00056 201-287) (Q00056 201-287): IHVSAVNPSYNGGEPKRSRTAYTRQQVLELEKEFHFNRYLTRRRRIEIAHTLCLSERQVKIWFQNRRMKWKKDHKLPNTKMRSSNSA
Chain of HOXA2 (Homo sapiens, UniProt O43364 129-215, R185T) (O43364 129-215 R185T): as the sequence (O43364 129-215 R185K) above, with K57T counted along it
Chain of HOXA4 (Homo sapiens, UniProt Q00056 201-287, W262F) (Q00056 201-287 W262F): as the sequence (Q00056 201-287) above, with W62F counted along it
Chain of HOXB6 (Homo sapiens, UniProt P17509 132-218, K202E) (P17509 132-218 K202E): as the sequence (P17509 132-218) above, with K71E counted along it
Chain of ALX4 (Homo sapiens, UniProt Q9H161 200-286, Q225E) (Q9H161 200-286 Q225E): as the sequence (Q9H161 200-286) above, with Q26E counted along it
Chain of MSX2 (Homo sapiens, UniProt P35548 130-214, R199I) (P35548 130-214 R199I): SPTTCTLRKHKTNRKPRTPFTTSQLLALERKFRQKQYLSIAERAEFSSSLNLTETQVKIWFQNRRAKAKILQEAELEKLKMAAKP
Chain of PRRX1 (Homo sapiens, UniProt P54821 80-166, F113S) (P54821 80-166 F113S): as the sequence (P54821 80-166) above, with F34S counted along it
Chain of HOXA7 (Homo sapiens, UniProt P31268 116-202) (P31268 116-202): as the sequence (P31268 116-202 W177C) above, with C62W counted along it
Chain of HOXA4 (Homo sapiens, UniProt Q00056 201-287, W262R) (Q00056 201-287 W262R): as the sequence (Q00056 201-287) above, with W62R counted along it
Chain of VAX1 (Homo sapiens, UniProt Q5SQQ9 86-172, T142I) (Q5SQQ9 86-172 T142I): as the sequence (Q5SQQ9 86-172 K157R) above, with T57I, R72K counted along it
Chain of ALX1 (Q15699 118-204): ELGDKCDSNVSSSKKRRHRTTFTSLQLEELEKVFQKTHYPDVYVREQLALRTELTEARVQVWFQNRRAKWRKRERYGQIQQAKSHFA

As to GTTAATTA, the binding signal with VENTX was 12.5 upbm affinity estimate (log intensity, higher = more binding, comparable within an allelic series); in the assay with HOXA4 [1] it was 11 upbm affinity estimate (log intensity, higher = more binding, comparable within an allelic series); with HOXA7 [2] it was 12.2 upbm affinity estimate (log intensity, higher = more binding, comparable within an allelic series); with ALX4 [3], 14.5 upbm affinity estimate (log intensity, higher = more binding, comparable within an allelic series); with PRRX1 [4], 12 upbm affinity estimate (log intensity, higher = more binding, comparable within an allelic series); with HOXB6 [5] it was 10.2 upbm affinity estimate (log intensity, higher = more binding, comparable within an allelic series). For the same sequence, the binding signal with ALX4 [6] was 14.5 upbm affinity estimate (log intensity, higher = more binding, comparable within an allelic series); in the assay with HOXA2 [7], 13.9 upbm affinity estimate (log intensity, higher = more binding, comparable within an allelic series); in the assay with MSX2 [8] it was 13.1 upbm affinity estimate (log intensity, higher = more binding, comparable within an allelic series); in the assay with HOXA2 [9], 13.8 upbm affinity estimate (log intensity, higher = more binding, comparable within an allelic series); with HOXA4 [10], 14.3 upbm affinity estimate (log intensity, higher = more binding, comparable within an allelic series); in the assay with MSX2 [11], 14 upbm affinity estimate (log intensity, higher = more binding, comparable within an allelic series). Also, the binding signal with MSX2 [12] is 13.6 upbm affinity estimate (log intensity, higher = more binding, comparable within an allelic series); with VAX1 [13], 13.9 upbm affinity estimate (log intensity, higher = more binding, comparable within an allelic series); with HOXA7 [14], 8.93 upbm affinity estimate (log intensity, higher = more binding, comparable within an allelic series); with ALX1, 13 upbm affinity estimate (log intensity, higher = more binding, comparable within an allelic series); with HOXA4 [15] it was 13 upbm affinity estimate (log intensity, higher = more binding, comparable within an allelic series); with PRRX1 [16] it was 13.6 upbm affinity estimate (log intensity, higher = more binding, comparable within an allelic series). Also, the binding signal is 13.9 upbm affinity estimate (log intensity, higher = more binding, comparable within an allelic series) with VAX1 [17] and 12.5 upbm affinity estimate (log intensity, higher = more binding, comparable within an allelic series) with HOXB6 [18].

In the case of ATTAATTG, the binding signal with VENTX was 12.2 upbm affinity estimate (log intensity, higher = more binding, comparable within an allelic series); in the assay with HOXA4 [1], 10.7 upbm affinity estimate (log intensity, higher = more binding, comparable within an allelic series); with HOXA7 [2], 12 upbm affinity estimate (log intensity, higher = more binding, comparable within an allelic series); with ALX4 [3] it was 14.2 upbm affinity estimate (log intensity, higher = more binding, comparable within an allelic series); with PRRX1 [4], 11.4 upbm affinity estimate (log intensity, higher = more binding, comparable within an allelic series); with HOXB6 [5], 10.1 upbm affinity estimate (log intensity, higher = more binding, comparable within an allelic series). Further, the binding signal was 13.8 upbm affinity estimate (log intensity, higher = more binding, comparable within an allelic series) with ALX4 [6]; 13.3 upbm affinity estimate (log intensity, higher = more binding, comparable within an allelic series) with HOXA2 [7]; 13.1 upbm affinity estimate (log intensity, higher = more binding, comparable within an allelic series) with MSX2 [8]; 13.5 upbm affinity estimate (log intensity, higher = more binding, comparable within an allelic series) with HOXA2 [9]; 14 upbm affinity estimate (log intensity, higher = more binding, comparable within an allelic series) in the assay with HOXA4 [10]; 14 upbm affinity estimate (log intensity, higher = more binding, comparable within an allelic series) with MSX2 [11]. Besides, the binding signal was 13.7 upbm affinity estimate (log intensity, higher = more binding, comparable within an allelic series) in the assay with MSX2 [12]; 12.9 upbm affinity estimate (log intensity, higher = more binding, comparable within an allelic series) with VAX1 [13]; 8.87 upbm affinity estimate (log intensity, higher = more binding, comparable within an allelic series) with HOXA7 [14]; 12.6 upbm affinity estimate (log intensity, higher = more binding, comparable within an allelic series) with ALX1; 11.8 upbm affinity estimate (log intensity, higher = more binding, comparable within an allelic series) with HOXA4 [15]; 13.4 upbm affinity estimate (log intensity, higher = more binding, comparable within an allelic series) in the assay with PRRX1 [16]. The binding signal in the assay with VAX1 [17] is 12.9 upbm affinity estimate (log intensity, higher = more binding, comparable within an allelic series); with HOXB6 [18], 12.3 upbm affinity estimate (log intensity, higher = more binding, comparable within an allelic series).

As to TAATTAAA, the binding signal with VENTX was 12.1 upbm affinity estimate (log intensity, higher = more binding, comparable within an allelic series); with HOXA4 [1], 10.8 upbm affinity estimate (log intensity, higher = more binding, comparable within an allelic series); with HOXA7 [2], 11.9 upbm affinity estimate (log intensity, higher = more binding, comparable within an allelic series); with ALX4 [3], 14.4 upbm affinity estimate (log intensity, higher = more binding, comparable within an allelic series); with PRRX1 [4], 11.9 upbm affinity estimate (log intensity, higher = more binding, comparable within an allelic series); with HOXB6 [5], 10.1 upbm affinity estimate (log intensity, higher = more binding, comparable within an allelic series). The binding signal with ALX4 [6] was 14.1 upbm affinity estimate (log intensity, higher = more binding, comparable within an allelic series); with HOXA2 [7], 13.5 upbm affinity estimate (log intensity, higher = more binding, comparable within an allelic series); in the assay with MSX2 [8], 12.9 upbm affinity estimate (log intensity, higher = more binding, comparable within an allelic series); in the assay with HOXA2 [9] it was 13.5 upbm affinity estimate (log intensity, higher = more binding, comparable within an allelic series); with HOXA4 [10], 14.1 upbm affinity estimate (log intensity, higher = more binding, comparable within an allelic series); in the assay with MSX2 [11], 13.9 upbm affinity estimate (log intensity, higher = more binding, comparable within an allelic series). The binding signal in the assay with MSX2 [12] is 13.5 upbm affinity estimate (log intensity, higher = more binding, comparable within an allelic series); with VAX1 [13] it was 13.4 upbm affinity estimate (log intensity, higher = more binding, comparable within an allelic series); with HOXA7 [14], 8.8 upbm affinity estimate (log intensity, higher = more binding, comparable within an allelic series); with ALX1 it was 12.6 upbm affinity estimate (log intensity, higher = more binding, comparable within an allelic series); in the assay with HOXA4 [15], 12.3 upbm affinity estimate (log intensity, higher = more binding, comparable within an allelic series); with PRRX1 [16], 13.6 upbm affinity estimate (log intensity, higher = more binding, comparable within an allelic series). Besides, the binding signal was 13.4 upbm affinity estimate (log intensity, higher = more binding, comparable within an allelic series) with VAX1 [17] and 12.3 upbm affinity estimate (log intensity, higher = more binding, comparable within an allelic series) with HOXB6 [18].
